# Reference: PubChem BioAssay (NCI)
# About 83,000 compounds went through this panel and 20% of them were active in at least one assay; those are over-represented in the sample as a whole.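 Results are percent growth after 48 hours of single-concentration exposure. 100 means growth as in untreated cells, lower positive values show inhibition; negative values down to -100 show cell death.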 A number with no mark means an inactive call. Active and inactive are the calls of the source. How the source made its calls: active means growth percent below 10; inactive means the rest.
# Tested on: NCI-H522 lung
# Experiment: NCI-60 one-dose screen, 48 h (100 = growth as untreated, 0 = no growth, -100 = all killed)
# Settings: 10 µM unless noted
row,SMILES,growth
1,O=[N+]([O-])c1cc(/C=N/Nc2nc(N/N=C/c3ccc(Cl)c([N+](=O)[O-])c3)nc(N3CCCCC3)n2)ccc1Cl,51.9%
2,C#Cc1nc(C(C)=O)cs1,92.1%
3,O=C1[C@H]2Cc3c([nH]c4ccccc34)[C@@H](c3c(Cl)cccc3Cl)N2C(=O)CN1C1CCN(CC2CCCCC2)CC1,101%
4,O=C1Nc2ccccc2/C1=C/c1ccc(COCC2CO2)n1-c1ccc(O)cc1 (stereo not drawn),93.5%
5,CCOc1ccc(NC2=C(Cl)C(=O)c3nc(C)ccc3C2=O)cc1,-61.6% (active)
6,O=S(=O)(NCCCNc1nccc(-c2[nH]c(-c3ccccc3)nc2-c2ccc(Cl)c(O)c2)n1)c1cccc(F)c1,54.2%
7,CN1CCN(Cc2ccc(NC(=O)c3cncc(C#Cc4cnc5ccc(OCC6(C)COC6)nn45)c3)cc2C(F)(F)F)CC1,-28.3% (active)
8,COc1cc2c(cc1OC)C(Sc1ccc(F)cc1)c1c(nc(N)c(C#N)c1N)O2 (stereo not drawn),-37.7% (active)
9,Cc1nc(-c2ccccc2O)ccc1C(=O)N=Nc1c(O)[nH]c2ccc(Br)cc12,97%
10,COc1cc(-c2nnc(SCc3ccc(O)c4ncccc34)n2-c2ccccc2)cc(OC)c1OC,-8.34% (active)
11,NS(=O)(=O)c1ccc(-n2cc(CN3CCCCC3)nn2)cc1,95.8%
12,COc1cc(/C=C2\C(=O)Nc3ccccc32)ccc1OCc1ccc(Cl)cc1,95.8%
13,Cc1ccc(-c2nnc(SCc3ccc(O)c4ncccc34)o2)cc1,26.6%
14,COc1ccccc1NCc1cccn1Cc1ccc(F)cc1,79.5%
15,CCN1CCN(Cc2ccc(C(=O)Nc3ccc(C)c(Oc4ccc(-c5[nH]nc6ncnc(N)c56)cc4)c3)cc2C(F)(F)F)CC1,101%
16,CCOC(=O)c1c(NC(=O)c2ccccc2C(F)(F)F)sc2c1CCC(=O)C2,5.03% (active)
17,CN1CCN(c2ccc(/C=N/n3cnc4oc(-c5ccccc5)cc4c3=N)cc2)CC1,84.4%
18,Cn1ccnc1C(=O)/C=C/c1ccc(CNC(=O)c2ccc(S(F)(F)(F)(F)F)cc2)cc1,29.5%
19,COc1ccc(NC2=C(Cl)C(=O)c3nc(C)ccc3C2=O)cc1OC,78.8%

row,SMILES,growth
1,CCc1nn2c(C)cc(C)nc2c1Cc1ccc(/C=C/CN2CCN(CCOCCOCCN3CCN(C/C=C/c4ccc(Cc5c(CC)nn6c(C)cc(C)nc56)cc4)CC3)CC2)cc1,-47.9% (active)
2,COc1c(N2CC3CCCNC3C2)c(F)cc2c(=O)c(C(=O)N/N=C/c3c[nH]c4ccccc34)cn(C3CC3)c12 (stereo not drawn),107%
3,CC(=O)c1nnn(-c2c(C(=O)n3nc(C)cc3C)sc(=S)n2-c2ccccc2)c1C,99.8%
4,CCCCc1nc(/C=N/Nc2nc(Nc3ccccc3)nc(Nc3ccc(S(N)(=O)=O)cc3)n2)c(Cl)[nH]1,41.9%
5,O=C(CNc1nc(-c2cccc([N+](=O)[O-])c2)cs1)Nc1cccc(Cl)c1,98.3%
6,O=C(CSc1nnc(-c2ccc(Cl)cc2)n1-c1ccccc1)Nc1ccc(Br)cc1,12.1%
7,Cn1ccnc1C(=O)/C=C/c1ccc(NC(=O)c2c(F)c(F)c(F)c(F)c2F)cc1,94.3%
8,CNC(=O)c1cc(N2CCc3cc(NC(=O)Nc4ccc(Cl)c(C(F)(F)F)c4)ccc32)ccn1,50%
9,COc1c(N2CC3CCCNC3C2)c(F)cc2c(=O)c(C(=O)N/N=C/c3ccccc3)cn(C3CC3)c12 (stereo not drawn),109%
10,C[C@H](CCC(=O)NCc1ccc(C(=O)Nc2ccccc2N)cc1)[C@H]1CC[C@H]2[C@@H]3[C@@H](O)C[C@@H]4C[C@H](O)CC[C@]4(C)[C@H]3CC[C@]12C,37.8%
11,COc1c(N2CC3CCCNC3C2)c(F)cc2c(=O)c(C(=O)N/N=C/c3ccc4c(c3)OCO4)cn(C3CC3)c12 (stereo not drawn),29.3%
12,O=S(=O)(NCCCNc1nccc(-n2cnc3ccccc32)n1)c1ccc(C(F)(F)F)cc1,70%
13,C=CCn1c(SCC(=O)Nc2ccc(C(=O)/C=C/c3cc(OC)c(OC)c(OC)c3)cc2)nnc1-c1c[nH]c2ccccc12,35.7%
14,Brc1ccccc1/C=N/Nc1nc(N/N=C/c2ccccc2Br)nc(N2CCOCC2)n1,86.6%
15,COc1ccc(-c2cc(-c3ccc(Cl)cc3)c(C#N)c(=O)n2Cc2ccc(C(=O)O)cc2)cc1,28.5%
16,CS(=O)(=O)Nc1cc(-c2ccc3ncc(C#N)c(NCc4cccc(F)c4)c3c2)cnc1Cl,10.7%
17,COc1ccc(NC(=O)Nc2ccc3c(ccn3C(=O)c3cccc(F)c3)c2)cc1,78.6%
18,O=C(CNc1nc(-c2cccc([N+](=O)[O-])c2)cs1)Nc1cccc([N+](=O)[O-])c1,-36.2% (active)
19,O=C(/C=C/c1ccc(F)cc1)c1ccc(O)cc1,90.1%
